Bioassay records (PubChem)
This is a sample that favours compounds with a hit; in the whole collection about 5.4% have one here.
p53 reactivation – qHTS assay for re-activators of p53 using a Luc reporter; H1299 p53-A138V BP100-luciferase reporter, luminescence, 24 h; Potency, µM (top dose mostly 92.2 µM), actives largely listed as activators; actives 0.063% (n = 320,000); AID 504706, 2011; further: nearly all actives have a fitted effect of over 45% in size
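H1299 (p53-null), stable ts p53-A138V + BP100-Luc; 1000 cells/well, Opti-MEM/10% FBS; cpd 4 pt, 1:5; 24 h, 37 deg C, 5% CO2; detection reagent 10 min RT; luminescence.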
CtBP-E1A blk – qHTS Assay for Inhibitors of the CtBP/E1A Interaction. AlphaScreen GST-E1A/His-CtBP binding, 1536-well; active compounds read low. actives 0.49% (n = 340,000). AID 651724, 2012. activity change, % (no concentration beside the values). CtBP / adenovirus E1A interaction (AlphaScreen); in the data active means activity change below about -65%; inconclusive means mostly about -30% to -63%
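Protein mix (5X: 125 nM each GST-E1A, His-CtBP) was incubated with pinned compound 2 h at 37 deg C in dark, in 50 mM Tris pH 8.0 buffer with 300 mM NaCl. Glutathione donor and nickel acceptor beads followed; AlphaScreen signal read after 1 h.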
Gal4-VP16 FLuc – VP16 counterscreen qHTS for inhibitors of ROR gamma transcriptional activity | actives 3.5% (n = 310,000) | Drosophila S2 Gal4-VP16 UAS-luciferase, luminescence, 20 h | Potency, µM (series often up to 53.6 µM), actives largely listed as inhibitors | AID 2546, 2010;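 further: Gal4-VP16 expression switched on by copper sulfate through the metallothionein promoter; nearly all actives have a fitted effect of over 50% in size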
Six1-Eya2 inh – qHTS Assay for Inhibitors of the Six1/Eya2 Interaction; Homeobox protein SIX1 (Homo sapiens) + Protein phosphatase EYA2 (Homo sapiens), …; AlphaScreen GST-Six1/His-Eya2 binding, biochemical; active compounds read low; activity change, % (concentration not given with the values); AID 651725, 2012; actives 0.56% (n = 360,000); in the data active means activity change below about -65%; inconclusive means mostly about -30% to -63%
Target sequence (O00167 whole entry, looked up): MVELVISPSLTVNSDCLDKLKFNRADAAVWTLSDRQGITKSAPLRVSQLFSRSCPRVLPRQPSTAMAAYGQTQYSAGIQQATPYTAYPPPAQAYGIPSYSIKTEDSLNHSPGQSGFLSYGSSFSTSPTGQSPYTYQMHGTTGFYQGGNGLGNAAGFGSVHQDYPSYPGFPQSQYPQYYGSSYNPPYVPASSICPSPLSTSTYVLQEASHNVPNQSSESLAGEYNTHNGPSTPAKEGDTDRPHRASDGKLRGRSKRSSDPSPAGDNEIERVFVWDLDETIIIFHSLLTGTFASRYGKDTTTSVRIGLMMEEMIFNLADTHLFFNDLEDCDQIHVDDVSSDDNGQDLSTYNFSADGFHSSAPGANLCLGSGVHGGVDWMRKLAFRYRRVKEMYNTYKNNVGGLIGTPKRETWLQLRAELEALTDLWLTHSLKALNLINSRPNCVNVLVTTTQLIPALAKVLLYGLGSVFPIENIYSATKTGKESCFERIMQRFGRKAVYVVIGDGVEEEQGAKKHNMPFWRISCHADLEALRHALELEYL
Target sequence (Q15475 whole entry, looked up): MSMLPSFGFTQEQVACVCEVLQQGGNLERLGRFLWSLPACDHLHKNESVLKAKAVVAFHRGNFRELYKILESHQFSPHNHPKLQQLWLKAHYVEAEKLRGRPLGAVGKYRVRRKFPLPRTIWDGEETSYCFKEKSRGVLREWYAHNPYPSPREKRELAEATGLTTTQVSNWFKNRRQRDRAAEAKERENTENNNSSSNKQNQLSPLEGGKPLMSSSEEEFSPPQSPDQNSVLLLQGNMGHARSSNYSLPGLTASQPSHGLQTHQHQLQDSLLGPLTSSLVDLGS
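Compounds are tested against tagged Six1 and Eya2 proteins bridged by glutathione donor and nickel acceptor beads; after a one-hour incubation at 37 °C without light, AlphaScreen emission is recorded.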
RORgamma inh – qHTS for inhibitors of ROR gamma transcriptional activity; Nuclear receptor ROR-gamma (Mus musculus), P51450; Potency, µM (titrated, usually from 53.6 µM), usual class: inhibitors; actives 5.4% (n = 310,000); Drosophila S2 Gal4-RORgamma UAS-luciferase reporter, 20 h; further: nearly all actives have a fitted effect of over 60% in size
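Compounds are pin-transferred onto Drosophila Schneider cells expressing a copper-inducible Gal4–ROR gamma transactivation domain fusion. After 1 hr, copper sulfate is added to 700 uM final; luciferase is read 20 hr later.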
Hits are given with their value; - = inactive; ? = inconclusive; . = not tested or not shown; [ ] = another dose, or the depositor's remark. Unless noted, the call rests on the fitted dose curve; in most records, active means well fitted curve in the direction sought with a large enough effect; inconclusive means small, poorly fitted or top-dose-only effect, or another doubt; inactive means no such curve, though single readings can be large; an effect the other way counts as inactive or inconclusive.

SMILES	p53 reactivation	CtBP-E1A blk	Gal4-VP16 FLuc	Six1-Eya2 inh	RORgamma inh
O=C(NCc1ccco1)C1CCCN1C(=O)Nc1ccc(Br)cc1 (stereo not drawn)	-	-	?	-	-
O=[N+]([O-])c1cccc(N/N=C/c2cc([N+](=O)[O-])ccc2O)c1	-	-	-	-	-
COC(=O)c1ccc(NC(=S)NN2CCCCC2c2cccnc2)cc1 (stereo not drawn)	-	-	-	-	-
O=C(COC(=O)[C@H](Cc1c[nH]c2ccccc12)NC(=O)c1ccc(Cl)cc1)Nc1ccc2c(c1)OCO2	-	-	-	-	-
N#Cc1cccc(NC(=O)N2CC[C@@]3(CCCN(C(=O)c4ccncc4)C3)C2)c1	.	.	-	.	-
CCCCc1ccc(NC(=S)NCc2cccs2)cc1	?	-	?	-	2.2µM
Cc1cccc(C)c1NC(=O)c1nc(S(=O)(=O)Cc2ccccc2)ncc1Cl	-	-	5.01µM	-	10µM
O=C(NCC(c1ccco1)N1CCCCC1)c1ccc(COc2ccccc2)cc1 (stereo not drawn)	-	-	.	-	.
Cc1noc(C)c1S(=O)(=O)Nc1ccc(C(=O)Nc2ccc(OC(F)(F)F)cc2)cc1	-	-	-	-	?
O=C(O)c1ccc(NC(=S)NCc2ccccc2)cc1	.	-	-	-	-
Cc1cc(C)c(C)c(OCCCN(C)C)c1	-	-	-	-	-
Cc1ccc(C)c(N2N=C(C(=O)N(CC(C)C)c3c(N)n(Cc4ccccc4)c(=O)[nH]c3=O)CCC2=O)c1	-	-	-	-	-
O=C(CSc1cccc2cccc(Cl)c12)NC1=NCCS1	-	-	11µM	-	10µM
O=C(N/N=C/c1ccc(-c2cccc(C(F)(F)F)c2)o1)c1cccc(F)c1	-	-	1.3µM	-	2µM
O=C(NC(=S)NCCC1=CCCCC1)c1ccccc1Br	?	-	3.2µM	-	3.5µM
CCNc1nc(CN2CCOCC2)nc2sc3c(c12)CCC3	-	-	-	-	?
COc1ccc(C(=O)/C=C/Nc2ccc(S(=O)(=O)Nc3onc(C)c3C)cc2)cc1	?	?	-	?	?
COc1ccc(/C=N/Nc2ncc(C(F)(F)F)cc2Cl)c(OC)c1OC	-	-	7.9µM	-	2.8µM
S=c1[nH]nc(COc2ccccc2)n1/N=C/c1ccncc1	-	.	-	-	10µM
O=C(NNc1nc2c(F)cc(F)cc2s1)C1COc2ccccc2O1 (stereo not drawn)	-	-	-	-	13µM
CCOc1ccccc1NC(=O)C1CC(=O)n2ncnc2N1 (stereo not drawn)	-	-	-	-	-
CCn1c(=N)n(CC(=O)C(C)(C)C)c2ccccc21	-	-	3.2µM	-	?
CCCN(CCC)C(=O)[C@@H](CCC(=O)O)NC(=O)c1ccccc1	.	.	-	.	-
N#C/C(=N\Nc1ccc(Cl)cc1)C(N)=S	-	-	6.31µM	-	4.47µM
COc1cccc(OC)c1C(=O)N1CCN(S(=O)(=O)c2ccccc2)CC1	?	-	-	-	-
SMILES	p53 reactivation	CtBP-E1A blk	Gal4-VP16 FLuc	Six1-Eya2 inh	RORgamma inh
O=C(CSc1nc(=O)n(CCCN2CCOCC2)c2c1CCCC2)Nc1ccc(F)cc1	-	-	.	-	.
CCC(=O)NC(c1ccc(C)cc1)c1cc(Cl)c2cccnc2c1O (stereo not drawn)	-	.	.	.	.
Cc1ccc(C(=O)C[n+]2cc(-c3ccc(C)cc3)n3c2CCCCC3)cc1	-	-	5.01µM	-	?
COc1ccc(Br)cc1/C=C/C(=O)NC(=S)Nc1ccc(CN2CCOCC2)cc1	-	.	4.47µM	-	1.78µM
COC(=O)C[C@@H]1OC[C@H](Cc2ccccc2)N1S(=O)(=O)c1ccc(C)cc1	.	-	.	-	.
COc1cc(CNn2cn[nH]c2=S)cc(Br)c1OCc1ccccc1F	-	-	-	?	3.16µM
COCCN(C(=O)CSc1nc(-c2ccccc2)cn1N)c1c(N)n(Cc2ccccc2)c(=O)[nH]c1=O	-	-	.	-	.
COC(=O)c1cccc(NC(=S)N2CCN(c3ccccc3F)CC2)c1	-	-	-	-	14µM
CC(C)OCCCN1CC(=O)N2C(c3ccccc3)c3[nH]c4ccccc4c3C[C@H]2C1=O (stereo partly drawn)	-	-	-	-	-
Cc1ccc(C(C2=C(O)CC(C)(C)CC2=O)C2C(=O)CC(C)(C)CC2=O)s1 (stereo not drawn)	-	-	-	-	-
S=C(Nc1cccc2ccccc12)NC1CCCCC1	?	-	10µM	-	2µM
COc1ccc(C=NNC(=O)c2ccccc2NS(=O)(=O)c2cccs2)cc1O	-	-	.	-	.
O=C(N/N=C/c1ccc(Br)s1)c1ccco1	-	-	10µM	-	6.31µM
CCOC(=O)N1CCC(n2c(=S)[nH]c3ccccc3c2=O)CC1	-	-	7.08µM	-	8.91µM
Cc1nc(-c2ccc(C(=O)Nc3ccccc3F)cc2)cs1	-	-	8.9µM	-	8.9µM
CC(C)(C)NS(=O)(=O)c1cc(C(=O)Nc2sccc2C#N)ccc1Cl	?	-	-	?	?
N/C(=N\OC(=O)COc1ccc(Br)cc1Cl)c1ccccn1	?	-	?	-	?
O=C(CN1CCOCC1)NNC(=S)Nc1ccccc1	-	.	1.3µM	-	-
COc1ccccc1C(NC(C)=O)c1cc(Cl)c2cccnc2c1O (stereo not drawn)	-	?	2.8µM	?	2.2µM
CO[C@H]1COC(=O)[C@H](C)NC(=O)[C@@H](C)COC(=O)C/C=C\[C@@H]1C	.	.	-[10 µM]	.	-[10 µM]
COc1cccc(/C=N/Nc2nc(Nc3ccccc3)nc(-n3nc(C)cc3C)n2)c1O	-	?	2.51µM	?	1.12µM
Cc1cc(Br)c(NC(=O)CN2CCCC2)c(Br)c1	-	-	-	-	-
COc1ccc(C(=O)NCCSc2ccccn2)cc1	-	-	?	-	13µM
CC(C)(C)NC(=S)NC(C)(C)C	-	-	?	-	11.2µM
CC1NC(=O)COC1c1ccccc1 (stereo not drawn)	.	-	.	-	.
SMILES	p53 reactivation	CtBP-E1A blk	Gal4-VP16 FLuc	Six1-Eya2 inh	RORgamma inh
CN(C)/C=C(\C(=O)c1cccc(Cl)c1)c1nnnn1-c1ccccc1	-	-	?	-	14.1µM
Cc1ccc(NC(=O)C(c2ccccc2)N(C)C)cc1Cl (stereo not drawn)	-	-	?	-	18µM
COc1ccc2c(c1)O/C(=C\c1ccco1)C2=O	-	-	-	-	-
COc1ccc(-n2nnnc2S(=O)(=O)Cc2ccc(C(=O)O)cc2)cc1	-	-	-	-	-
COc1cccc(OCCSc2nc(N)cc(N)n2)c1	-	-	6.3µM	-	7.9µM
CN(C)c1ccc(/C=C/c2ccc3c4ccccc4ccc3[n+]2-c2ccccc2)cc1	-	-	?	?	1.4µM
O=C(O)c1ccc(NC2=C(Cl)C(=O)c3ccccc3C2=O)cc1	-	-	-	-	?
Cc1ccccc1-n1c(-c2ccncc2)n[nH]c1=S	-	-	-	-	13µM
